Bioassay records (PubChem BioAssay)
CCHFV vOTU inh: blocks the CCHF virus ovarian tumor domain protease | CCHFV vOTU protease, Pep-AMC fluorescence | actives 0.55% (n = 370,000) | inhibition, % at 11.5 µM; in the data active = inhibition above about 30%; also: 0% = vehicle wells with enzyme and 100% = no enzyme wells
DUSP3 inh: blocks human VHR1 dual specificity phosphatase. actives 0.52% (n = 290,000). recombinant VHR phosphatase, pNPP absorbance. P51452. inhibition, % at 13.3 µM. AID 1654; in the data active = inhibition above about 50%
Target sequence (P51452 whole entry, looked up): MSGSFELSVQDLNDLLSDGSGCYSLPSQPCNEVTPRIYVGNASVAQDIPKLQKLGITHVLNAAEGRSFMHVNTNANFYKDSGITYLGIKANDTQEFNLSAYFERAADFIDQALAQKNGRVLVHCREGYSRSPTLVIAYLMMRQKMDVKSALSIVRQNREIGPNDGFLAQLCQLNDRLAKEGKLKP
Sa ugtP lethal: compounds lethal to S. aureus RN4220 ugtP deletion mutant | OD600 growth, 16 h | growth inhibition, % (no concentration beside the values) | actives 0.54% (n = 330,000) | AID 1259309; in the data active = growth inhibition above about 68%;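 also: plate controls were untreated wells for no effect and antibiotic for full effect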
SSB-PriA inh: K. pneumoniae PriA-SSBct interaction inhibition; AlphaScreen SSBct-PriA binding, biotinylated peptide; inhibition, % at 33 µM; actives 0.6% (n = 430,000); in the data active = inhibition mostly above about 37%, no sharp cut-off; inactive = mostly below about 20%;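 also: plate controls were negative control peptide for no effect and reference peptide for full effect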
RN4220 kill: S. aureus RN4220 growth inhibition | AID 1259311 | inhibition, % (no concentration beside the values) | actives 0.33% (n = 330,000) | OD600, 16 h; in the data active = inhibition above about 85%;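 also: plate controls were untreated cells for no effect and reference antibiotic for full effect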
Numbers without * were called inactive; i = inactive; · = no result shown; ! = a repeat was not active. Only some compounds are listed: those with a hit (about 1.5% of all), similar ones and a draw of the others.

SMILES	CCHFV vOTU inh	DUSP3 inh	Sa ugtP lethal	SSB-PriA inh	RN4220 kill
Cc1csc(N2CCCC2c2nc3cc(C(F)(F)F)ccc3n2CCOCCO)n1 (centres undefined)	-4	·	-7	48*	4
Cc1ccc2[nH]c(C)c(C=NNc3nc4ccccc4s3)c2c1	·	·	99*	52*	100*
O=C(CSc1nccn1-c1cccc(Cl)c1)N1CCc2ccccc21	·	·	·	44*	·
CCOc1ccc(C(=O)NC(=S)Nc2ccc(N3CCCCC3)cc2)cc1[N+](=O)[O-]	6	5	31	6	1
CC1CCc2oc3c(cc(NS(=O)(=O)c4cccs4)c4ccccc43)c2C1 (centres undefined)	·	·	·	22	·
CNC(=S)N1CCN(c2c(F)cc3c(=O)c(C(=O)O)cn(C4CC4)c3c2OC)CC1C (centres undefined)	-1	24	100*	-2	100*
CCC(C(=O)N1CCN(c2ccc(-c3ccccn3)nn2)CC1)c1ccccc1 (centres undefined)	·	·	·	80*	·
COc1ccc(NC(=O)CCC2COc3ccccc3O2)c(OC)c1 (centres undefined)	6	-12	-4	-4	15
Fc1cccc(C=NNC(=S)Nc2ccccc2Cl)c1	·	·	93*	-9	1
O=C(Nc1ncn[nH]1)c1ncc(-c2ccc(Cl)cc2)o1	·	·	·	69*	·
CC(C)C1Nc2c(O)cc(Cl)c([N+](=O)[O-])c2C2C=CCC21 (centres undefined)	18	4	93*	9	87*
Cc1nc(Cn2nc(-c3ccco3)n(C3CC3)c2=O)cs1	·	·	·	-7	·
CC(=NNc1nc2ccccc2s1)c1ncccn1	-3	·	·	2	·
Oc1c(Cl)c(Cl)c(Cl)c(Cl)c1Cl	17	·	100*	-10	100*
COC(=O)Cc1ccc(NC(=S)N2CCN(c3ccc(OC)cc3)CC2)cc1	-1	12	1	1	2
Cc1sc2nc(SCC(=O)c3cc(C)n(-c4cc(Cl)ccc4Cl)c3C)n(-c3ccccc3)c(=O)c2c1C	·	·	·	-6	·
O=[N+]([O-])c1cc(C(F)(F)F)ccc1NCCNC(=S)Nc1ccc(Cl)cc1	-6	28	90*	37	85*
Cc1ccc(NC(=O)c2sccc2S(=O)(=O)N2CCN(c3ccccc3F)CC2)cc1Cl	·	·	·	-14	·
COc1ccccc1C1NC(=S)NC(C)=C1C(=O)Nc1ccccc1F (centres undefined)	·	·	·	-11	·
COc1ccc(-c2cc(=O)n(CC(=O)Nc3ccc(F)cc3)cn2)cc1	·	·	·	-14	·
CCOC(=O)NCc1ccc2c(c1)cc(C)n2C	2	51*	4	14	2
Cc1cc(OC2CN(C(=O)Cc3noc4ccccc34)C2)cc(=O)o1	·	·	·	-11	·
CCOc1ccc(NC(=S)NC(=O)c2cnn(CC)c2)c([N+](=O)[O-])c1	-7	0	85*	12	4
C=CCn1cnc2c(c1=O)c1nc3ccccc3nc1n2/N=C/c1cc(OC)c(OC)c(OC)c1	12	10	·	i	·
CCCCOc1ccccc1N1C(=O)CC(N2CCN(C)CC2)C1=O (centres undefined)	·	·	·	2	·
SMILES	CCHFV vOTU inh	DUSP3 inh	Sa ugtP lethal	SSB-PriA inh	RN4220 kill
NS(=O)(=O)c1ccc(N2N=C(c3ccc(Br)cc3)CC2c2ccc(F)cc2)cc1 (centres undefined)	-84	-5	45	-30	98*
Cc1cccc(C(=O)NC(=S)Nc2ccc(Cc3ccncc3)cc2)c1	12	25	79	5	-1
Cc1nn(C)c(C)c1S(=O)(=O)Nc1cnn(C2CCOCC2)c1	·	·	·	-13	·
C/C(=C\C(=S)Nc1ccccc1)Nc1ccc2ccccc2c1	-11	-11	-6	67*	6
CCOC(=O)c1ccccc1NC(=O)Cn1c(=O)n(Cc2ccc(F)cc2)c(=O)c2nccnc21	·	·	·	-18	·
Cc1nc(NC(=O)CN2CCN(c3ccccc3F)CC2)sc1C(=O)N(C)C	-3	57*	-2	-4	1
CC1CN(C(C)C)C(=S)N(c2ccccc2)C1=O (centres undefined)	16	·	1	-21	4
CN(c1ccccc1)S(=O)(=O)c1ccc(C(=O)Nc2nc(-c3ccccn3)cs2)cc1	·	·	·	52*	·
CN1c2ccccc2N(C)C1(C)c1ccccc1	24	5	-6	42*	-4
Cc1ccc(Cl)c2c(N=Nc3ccccc3)c(O)[nH]c12	-2	52*	3	-13	0
O=c1cc2c(nn1Cc1ccc(Cl)cc1)-c1ccccc1CC2	33*	12	-14	-21	0
CCc1ccc(Nc2n[n+](-c3ccccc3)c(-c3ccc(SC)cc3)s2)cc1	14	24	-14	66*	0
O=[N+]([O-])c1ccc2c(c1)C(=NO)c1ccccc1-2	·	·	97*	8	13
CCOC(=O)/C(C#N)=C1/C=C(C)NC(c2ccccc2O)=N1	0	8	83*	·	81
Cc1cc2cc(CNC(=S)NCc3ccccc3)ccc2[nH]1	·	·	·	47	·
CCOc1ccccc1CNC(=O)Cc1nnc(-c2ccc(C)cc2)o1	·	·	·	-8	·
Cc1cc(C)cc(NC(=O)c2ccc([N+](=O)[O-])o2)c1	18	18	94*	6	93*
CC(C)(C)NC(=O)CSc1nnc(CNC(=O)c2ccc(F)cc2)o1	·	·	·	-11	·
Cc1ccc(-c2c(CNS(=O)(=O)c3ccccc3)c(=O)[nH]c3ccccc23)cc1	·	·	·	-1	·
COc1ccc(C2CC(c3ccncc3)=NN2c2ccc(S(N)(=O)=O)cc2)cc1 (centres undefined)	-191	·	8	-47	-4
CCNC(=O)Cn1c(CO)cnc1SCc1cc(OC)cc(OC)c1	·	·	·	0	·
Cc1c(Cl)cccc1S(=O)(=O)NCC[C@H](O)c1ccoc1	·	·	·	5	·
FC(F)(F)c1cccc(NC(=S)NCC2COc3ccccc3O2)c1 (centres undefined)	8	3	83*	-16	54
O=C1CC(N(CCc2ccccc2)C(=S)Nc2ccccc2)C(=O)N1c1ccc(Br)cc1 (centres undefined)	10	30	98*	-15	98*
Nc1ccc2c(c1)C/C(=C/c1ccco1)C2=O	11	72*	-1	-19	3
SMILES	CCHFV vOTU inh	DUSP3 inh	Sa ugtP lethal	SSB-PriA inh	RN4220 kill
O=C1NC(=S)S/C1=C\c1ccc(SCc2ccco2)o1	·	68	·	2	·
COc1ccc(S(=O)(=O)Nc2ccccc2C(=O)Nc2ccc(OC)cc2[N+](=O)[O-])cc1	·	·	·	44*	·
Cc1ccc2c(c1)C1CC(C)(O2)N(c2cccc(C(=O)N3CCN(c4ccccn4)CC3)c2)C(=O)N1 (centres undefined)	12	56*	-2	7	-1
Clc1ccc(OCCSc2ncccn2)c2ccccc12	13	14	96*	-89	2
COc1ccccc1/C=C/CN1CCC(n2nccc2NC(=O)CCc2ccccc2)CC1	-6	-2	-6	102*	-2
COc1ccccc1CC(N)=NOC(=O)COc1cccc(C)c1C	·	·	·	-33	·
COCCn1c(SCC(=O)Nc2ccc(OC)cc2OC)nc2ccccc2c1=O	0	51*	3	8	1
Clc1ccc(OCc2nc3ccccc3[nH]2)cc1	4	12	3	-9	1
